The supplement of paper PMC10720658
± gives the standard deviation of the averaged measurements.

Test system: AEK1 (Tb927.3.2440)
Assay: percent reduction in TR-FRET probe signal relative to DMSO control; higher = stronger displacement of ATP-site probe (binding)
Settings: 1 µM; incubation time 1 h

Compound | percent reduction in TR-FRET probe signal [%]
CN1CCN(c2ccc(-c3ccncc3-c3cc(F)c(O)c(F)c3)cc2)CC1 | 1.75 ± 5.2
COc1cc2nccc(Oc3ccc(NC(=O)Nc4cc(C)on4)c(Cl)c3)c2cc1OC [Tivozanib (AV-951)] | -2.48 ± 4.1
C[C@]1(O)C[C@@H](c2nc(-c3ccc4ccc(-c5ccccc5)nc4c3)c3c(N)nccn32)C1 [OSI-906 (Linsitinib)] | -6.09 ± 6
CC(C)NC[C@@H](C(=O)N1CCN(c2ncnc3c2[C@H](C)C[C@H]3O)CC1)c1ccc(Cl)cc1 | 11.4 ± 8.1
C[C@@H]1CCN(C(=O)CC#N)C[C@@H]1N(C)c1ncnc2[nH]ccc12 | 5.48 ± 7.8
O=C1NC(=O)/C(=C/c2cccc(C(F)(F)F)c2)S1 | -3.02 ± 1.9
CO[C@@H](C(=O)N1Cc2[nH]nc(NC(=O)c3ccc(N4CCN(C)CC4)cc3)c2C1)c1ccccc1 | 24.2 ± 6.1
CCN(CCO)CCCOc1ccc2c(Nc3cc(CC(=O)Nc4cccc(F)c4)n[nH]3)ncnc2c1 [Barasertib (AZD1152-HQPA)] | -5.79 ± 4.7
CNC(=O)c1cc(Oc2ccc(NC(=O)Nc3cc(C(C)(C)C)nn3-c3ccc4ncccc4c3)c(F)c2)ccn1 [DCC-2036 (Rebastinib)] | 21.5 ± 15
CO[C@H]1C[C@@H]2CC[C@@H](C)[C@@](O)(O2)C(=O)C(=O)N2CCCC[C@H]2C(=O)O[C@H]([C@H](C)C[C@@H]2CC[C@@H](OP(C)(C)=O)[C@H](OC)C2)CC(=O)[C@H](C)/C=C(\C)[C@@H](O)[C@@H](OC)C(=O)[C@H](C)C[C@H](C)/C=C/C=C/C=C/1C [Ridaforolimus (Deforolimus, MK-8669)] | 1.74 ± 22
O=C(Cc1ccc(-c2ccc(OCCN3CCOCC3)cc2)cn1)NCc1ccccc1 | -1.26 ± 9
C=CC(=O)Nc1cccc(Nc2nc(Nc3ccc(OCCOC)cc3)ncc2F)c1 | -0.667 ± 7.7
CC[C@H](CO)Nc1nc(NCc2ccccc2)c2ncn(C(C)C)c2n1 [Roscovitine (Seliciclib,CYC202)] | -4.47 ± 5.4
O=c1cc(N2CCOCC2)oc2c(-c3ccccc3)cccc12 | -4.66 ± 9.2
CCc1cc(Nc2nccc(-c3c(-c4ccc(OC)c(C(=O)Nc5c(F)cccc5F)c4)nc4ccccn34)n2)c(OC)cc1N1CCC(N2CCN(S(C)(=O)=O)CC2)CC1 | -12.2 ± 12
CNC(=O)c1cc(Oc2ccc(NC(=O)Nc3ccc(Cl)c(C(F)(F)F)c3)c(F)c2)ccn1 [Regorafenib (BAY 73-4506)] | 11.5 ± 5.7

Compound | percent reduction in TR-FRET probe signal [%]
C[C@@H](Oc1cc(-n2cnc3ccc(CN4CCN(C)CC4)cc32)sc1C(N)=O)c1ccccc1C(F)(F)F | 2.7 ± 0.28
CC(C)(C)NS(=O)(=O)c1cncc(-c2cc(F)c3nc(N)nn3c2)c1 | -7.77 ± 4.5
CNC(=O)c1cc(Oc2ccc3nc(N[C@@H]4CCCC[C@H]4O)sc3c2)ccn1 | -6.41 ± 1.1
COc1ccc2c(c1)c(C1=C(c3c[nH]c4ccccc34)C(=O)NC1=O)cn2CCCN(C)C | 4.65 ± 14
CC(C)(C)c1ccc(S(=O)(=O)/C=C/C#N)cc1 | -17 ± 7.6
O=C(NOCC1CC1)c1ccc(F)c(F)c1Nc1ccc(I)cc1Cl | 5.58 ± 12
O=C(Nc1cccnc1)c1cc(-c2ccnc(F)c2)ccc1OCc1ccccc1 | -0.16 ± 3.2
Cc1nc(Nc2cnn(C3CCNCC3)c2)nc2c1N(C)C(=O)c1cc3ccccc3cc1N2C | -10.5 ± 7.1
COc1cc2ncnc(Nc3ccc(F)c(Cl)c3)c2cc1NC(=O)/C=C/CN1CCCCC1 | -9.62 ± 5
Cc1c(CN2CCN(C(=O)[C@H](C)O)CC2)sc2c(N3CCOCC3)nc(-c3cnc(N)nc3)nc12 | 0.467 ± 7.8
CCn1c2ccccc2c2cc(Nc3ccnc(NCCCN4CCOCC4)n3)ccc21 | -8.54 ± 5.5
Cc1ccc(C(=O)Nc2ccc(CN3CCN(C)CC3)c(C(F)(F)F)c2)cc1C#Cc1cnc2cccnn12 | 0.933 ± 14
C=CC(=O)Nc1ccc(CN2C(=O)N(c3cc(OC)cc(OC)c3)Cc3cnc(Nc4ccc(N5CCN(C)CC5)cc4)nc32)cc1 | 4.12 ± 14
O=C(NOC[C@H](O)CO)c1ccc(F)c(F)c1Nc1ccc(I)cc1F | -3.89 ± 11
NC[C@@](O)(c1ccc(Cl)cc1)c1ccc(-c2cn[nH]c2)cc1 | 11 ± 16
